This test concerns A673/TR/shEF. Description: cell viability (LOESS-normalised, relative to median of negative controls) (log2 ratio); higher = more viable cells (less compound effect), active = hit call of the paper (over 3 MAD below the median). Conditions: treatment time: 72 h. In a few lines: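 A673/TR/shEF Ewing sarcoma cells (1,500 per well, 384-well plates) were grown with or without doxycycline to induce EWS-FLI1 shRNA knockdown, starting 24 h before compounds. Library compounds at two or more concentrations, with DMSO controls, were added for three days. Cell viability was read by CellTiter-Glo luminescence on an Envision reader, then LOESS-corrected per plate, divided by the median of negative controls and log2-transformed. Hits were wells at least three median absolute deviations from the median of all screened wells.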

Setting [1] is: 0.25 µM, library screen: screen1, EWS-FLI1 expression: high (no doxycycline).
Setting [2] is: 0.25 µM, library screen: screen1, EWS-FLI1 expression: low (doxycycline-induced shRNA knockdown).
Setting [3] is: 2.5 µM, library screen: screen1, EWS-FLI1 expression: high (no doxycycline).
Where [4] appears, read: 2.5 µM, library screen: screen1, EWS-FLI1 expression: low (doxycycline-induced shRNA knockdown).
[5] abbreviates: 0.25 µM, library screen: screen2, EWS-FLI1 expression: high (no doxycycline).
Setting [6] is: 0.25 µM, library screen: screen2, EWS-FLI1 expression: low (doxycycline-induced shRNA knockdown).
Where [7] appears, read: 2.5 µM, library screen: screen2, EWS-FLI1 expression: high (no doxycycline).
Where [8] appears, read: 2.5 µM, library screen: screen2, EWS-FLI1 expression: low (doxycycline-induced shRNA knockdown).
[9] abbreviates: 0.103 µM, library screen: screen3, EWS-FLI1 expression: high (no doxycycline).
Where [10] appears, read: 0.103 µM, library screen: screen3, EWS-FLI1 expression: low (doxycycline-induced shRNA knockdown).
Where [11] appears, read: 0.308 µM, library screen: screen3, EWS-FLI1 expression: high (no doxycycline).
Setting [12] is: 0.308 µM, library screen: screen3, EWS-FLI1 expression: low (doxycycline-induced shRNA knockdown).
[13] abbreviates: 0.926 µM, library screen: screen3, EWS-FLI1 expression: high (no doxycycline).
[14] abbreviates: 0.926 µM, library screen: screen3, EWS-FLI1 expression: low (doxycycline-induced shRNA knockdown).
[15] abbreviates: 2.8 µM, library screen: screen3, EWS-FLI1 expression: high (no doxycycline).
Where [16] appears, read: 2.8 µM, library screen: screen3, EWS-FLI1 expression: low (doxycycline-induced shRNA knockdown).
Setting [17] is: 8.3 µM, library screen: screen3, EWS-FLI1 expression: high (no doxycycline).
The mark [18] stands for this setting: 8.3 µM, library screen: screen3, EWS-FLI1 expression: low (doxycycline-induced shRNA knockdown).
Where [19] appears, read: 25 µM, library screen: screen3, EWS-FLI1 expression: high (no doxycycline).
The mark [20] stands for this setting: 25 µM, library screen: screen3, EWS-FLI1 expression: low (doxycycline-induced shRNA knockdown).

SMILES strings stand for the structures. Hit rate of the full screen: of about 3,200 compounds, about 300 (9.4%) showed activity. For the sample, actives were picked, then their nearest neighbours and some compounds at random. Values without a mark were called inactive.

`COc1cc(C2NC(=O)NC(C)=C2C(=O)Nc2cccc(Cl)c2)cc(OC)c1OC` (stereo unspecified): the “cell viability (log2)” value was 0.0796 under setting [1], 0.0843 under setting [2], 0.0754 under setting [3] and -0.0585 under setting [4].
Take `O[Si](CCCN1CCCCC1)(c1ccc(F)cc1)C1CCCCC1` (stereo unspecified): the “cell viability (log2)” value was 0.132 under setting [5], 0.0854 under setting [6], 0.109 under setting [7] and 0.178 under setting [8].
With `Cc1c(NC(=O)Nc2ccc3ccccc3c2)c(=O)n(-c2ccccc2)n1C`, the “cell viability (log2)” value by setting is: under setting [1], 0.0897; under setting [2], 0.113; under setting [3], 0.056; under setting [4], 0.16.
`O=C(c1ccc(F)cc1)C1CCN(CCn2c(=O)[nH]c3ccccc3c2=O)CC1`: the “cell viability (log2)” value is, setting by setting: under setting [5], -0.282 (active); under setting [6], -0.245 (active); under setting [7], -2.12 (active); under setting [8], -2.83 (active).
With `CC1(C)C(=O)N(CCN2CCC(C(=O)c3ccc(F)cc3)CC2)c2ccccc21`, the “cell viability (log2)” value under setting [9] is -0.034; the “cell viability (log2)” value under setting [10] is 0.0315; the “cell viability (log2)” value under setting [5] was 0.081; the “cell viability (log2)” value under setting [6] was 0.0775; the “cell viability (log2)” value under setting [11] was 0.05; the “cell viability (log2)” value under setting [12] is 0.0455. Besides, the “cell viability (log2)” value is, setting by setting: under setting [13], 0.00913; under setting [14], 0.0245; under setting [7], 0.0771; under setting [8], 0.0581; under setting [15], -0.0171; under setting [16], 0.0924. Besides, the “cell viability (log2)” value under setting [17] was -0.00458, the “cell viability (log2)” value under setting [18] was 0.0164, the “cell viability (log2)” value under setting [19] was 0.0894 and the “cell viability (log2)” value under setting [20] is 0.0236.
As for `Cc1nc2ccccn2c(=O)c1CCN1CCC(C(=O)c2ccc(F)cc2)CC1`, the “cell viability (log2)” value is 0.119 under setting [1]; 0.184 under setting [2]; 0.229 under setting [5]; 0.127 under setting [6]; 0.124 under setting [3]; 0.101 under setting [4]. Also, the “cell viability (log2)” value is, setting by setting: under setting [7], 0.243; under setting [8], 0.107.
Take `COc1ccc2c(c1)CC[C@@H]1[C@@H]2CC[C@]2(C)[C@@H](NCCCCCCN3C(=O)CCC3=O)CC[C@@H]12`: the “cell viability (log2)” value runs as follows: under setting [5], 0.149; under setting [6], 0.104; under setting [7], 0.246; under setting [8], 0.108.
On to `COc1cccc2c(C)cc(=O)[nH]c12`, for which the “cell viability (log2)” value is 0.0638 under setting [1], 0.0801 under setting [2], 0.144 under setting [3] and 0.0702 under setting [4].
For `C[C@@H]1CCC2[C@@H](C)[C@@H](O)O[C@@H]3OC4(C)CC[C@@H]1[C@@]23OO4` (stereo partly specified), the “cell viability (log2)” value was 0.104 under setting [1], 0.00583 under setting [2], 0.029 under setting [3] and -0.122 under setting [4].
On the same counts, the results for `CN(C)c1ccc(C=C2SC(=S)N(c3ccc(F)cc3)C2=O)cc1` are 0.0645, 0.154, 0.09 and 0.192.
Consider `C=CC(C)(C)c1c2c(c(O)c3c(=O)c4ccc(O)c(O)c4oc13)C=CC(C)(C)O2`, for which the “cell viability (log2)” value by setting is: under setting [1], -0.0194; under setting [2], 0.182; under setting [3], -0.0746; under setting [4], 0.15.
For the compound `CC1C(=O)CC2CC1C2(C)C` (stereo unspecified), the “cell viability (log2)” value was -0.106 (active) under setting [1], 0.0655 under setting [2], 0.091 under setting [3] and 0.103 under setting [4].
With `NC(=O)c1ccccc1NC(=O)c1cc2ccccc2o1`, the “cell viability (log2)” value runs as follows: under setting [1], 0.112; under setting [2], 0.167; under setting [3], 0.0735; under setting [4], 0.103.
For `O=C(O)CCCCCCCCCCCCC1C=CCC1` (stereo unspecified), the “cell viability (log2)” value under setting [1] is 0.109, the “cell viability (log2)” value under setting [2] is -0.0641, the “cell viability (log2)” value under setting [3] is 0.133 and the “cell viability (log2)” value under setting [4] is 0.00345.
For `CCC(C)[C@H]1O[C@]2(CC[C@@H]1C)CC1C[C@@H](C/C=C(\C)[C@@H](O[C@H]3C[C@H](OC)[C@@H](OC4C[C@H](OC)[C@@H](O)[C@H](C)O4)[C@H](C)O3)[C@@H](C)/C=C/C=C3\CO[C@@H]4[C@H](O)C(C)=C[C@@H](C(=O)O1)[C@]34O)O2.CO[C@H]1CC(O[C@H]2[C@H](C)O[C@@H](O[C@@H]3/C(C)=C/C[C@@H]4CC(C[C@]5(CC[C@H](C)[C@@H](C(C)C)O5)O4)OC(=O)[C@@H]4C=C(C)[C@@H](O)[C@H]5OC/C(=C\C=C\[C@@H]3C)[C@]54O)C[C@@H]2OC)O[C@@H](C)[C@@H]1O` (stereo partly specified), the “cell viability (log2)” value is, setting by setting: under setting [9], 0.062; under setting [10], 0.111; under setting [5], 0.0727; under setting [6], 0.0714; under setting [11], -0.0408; under setting [12], 0.0112. Besides, the “cell viability (log2)” value by setting is: under setting [13], -0.0851; under setting [14], -0.0397; under setting [7], -0.104 (active); under setting [8], -0.0072; under setting [15], -0.279 (active); under setting [16], -0.285 (active). Besides, the “cell viability (log2)” value by setting is: under setting [17], -0.239 (active); under setting [18], -0.115 (active); under setting [19], -3.03 (active); under setting [20], -1.99 (active).
Take `CO[C@H]1C[C@H](O[C@@H]2/C(C)=C/C[C@@H]3C[C@@H](C[C@]4(CC[C@H](C)[C@@H](C5CCCCC5)O4)O3)OC(=O)[C@@H]3C=C(C)/C(=N/O)[C@H]4OC/C(=C\C=C\[C@@H]2C)[C@]43O)O[C@@H](C)[C@@H]1O`: the “cell viability (log2)” value under setting [1] was 0.0971, the “cell viability (log2)” value under setting [2] is 0.0732, the “cell viability (log2)” value under setting [3] is 0.0965 and the “cell viability (log2)” value under setting [4] was 0.0106.
Turning to `Cc1cc(=O)c2c(O)c3c(cc2o1)OC(C)(C)CC3`, the “cell viability (log2)” value reads like this: under setting [1], -0.0169; under setting [2], 0.014; under setting [3], 0.0268; under setting [4], 0.147.
For `CCC[C@H]1CC2=C(C[C@@H](CC)CC3=C1C(=O)OC3=O)C(=O)OC2=O` the same measures were 0.0818, 0.0576, 0.117 and 0.0649.
For `Cc1sc2c(=O)n3c(nc2c1C(=O)NCCc1ccccc1)CCCCC3` the same measures were 0.129, 0.0568, 0.167 and 0.136.
Regarding `CC(C)CCC[C@@H](C)C1CC[C@H]2[C@@H]3CCC4=CC(=O)C=C[C@]4(C)[C@H]3CC[C@]12C` (stereo partly specified), the “cell viability (log2)” value runs as follows: under setting [1], 0.107; under setting [2], 0.0599; under setting [3], 0.105; under setting [4], 0.0638.
Take `c1ccc([C@@H]2CCC[C@@H]2NC2=NCCCCCCCCCCC2)cc1`: the “cell viability (log2)” value is, setting by setting: under setting [5], 0.117; under setting [6], 0.0677; under setting [7], 0.18; under setting [8], 0.156.
As for `CC1(C)C[C@@]23C(=O)CC[C@@H](O)C2(C)CC[C@H]13` (stereo partly specified), the “cell viability (log2)” value runs as follows: under setting [1], 0.0615; under setting [2], -0.0504; under setting [3], 0.0572; under setting [4], 0.0807.
